C8 TRAIL sens: sensitizes caspase-8 expressing cells to TRAIL. NB7+C8 cells + TRAIL, ATPlite viability luminescence. inhibition (viability loss, TRAIL sensitization), % at 10 µM. 360,000 compounds, 1% hits;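 active = compounds causing at least 50% loss of cell viability in the single-dose screen, relative to plate controls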
SENP8 block-1: SENP8 (human) protease inhibition; Q96LD8; recombinant SENP8, Nedd8 substrate fluorescence; inhibition, % at 20 µM; 360,000 compounds, 0.64% hits; AID 602440; in the data active = inhibition mostly above about 40%, no sharp cut-off; inactive = mostly below about 27%
SENP8 block-2: SENP8 protease inhibition; Q96LD8; 330,000 compounds, 1.2% hits; purified SENP8, Z-RLRGG-aminoluciferin cleavage, luminescence; inhibition, % at 10 µM; in the data active = inhibition above about 50%
SENP6 block: inhibitors of human SENP6 protease | Q9GZR1 | Recombinant SENP6 catalytic domain, aminoluciferin luminescence | inhibition, % at 10 µM | 330,000 compounds, 1.8% hits | AID 2599;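 active = inhibition above about 50% at the single tested dose, limit read from the data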;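 note: plate controls were DMSO wells with enzyme for no effect and DMSO wells lacking enzyme for full effect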
Target sequence (Q9GZR1 628-1112 limits assumed): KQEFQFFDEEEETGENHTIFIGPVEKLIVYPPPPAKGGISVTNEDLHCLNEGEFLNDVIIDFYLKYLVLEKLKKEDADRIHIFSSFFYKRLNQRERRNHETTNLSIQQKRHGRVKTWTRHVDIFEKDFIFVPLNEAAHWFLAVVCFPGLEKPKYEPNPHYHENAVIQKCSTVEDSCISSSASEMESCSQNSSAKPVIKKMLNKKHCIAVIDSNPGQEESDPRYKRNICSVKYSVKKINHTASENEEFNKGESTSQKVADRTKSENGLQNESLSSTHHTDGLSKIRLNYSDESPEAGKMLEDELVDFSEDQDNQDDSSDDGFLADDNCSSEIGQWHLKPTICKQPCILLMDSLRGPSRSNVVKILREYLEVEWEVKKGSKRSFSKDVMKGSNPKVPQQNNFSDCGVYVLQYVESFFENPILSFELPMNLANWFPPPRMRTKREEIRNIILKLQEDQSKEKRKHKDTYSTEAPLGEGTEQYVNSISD
PPC-1+TRAIL kill: compounds killing PPC-1 cancer cells with TRAIL present (potentiator screen, no TRAIL-free arm); PPC-1 cells + TRAIL, ATPLite viability luminescence; AID 1443; cell killing (% activity), % at 4 µM or 5 µM; 220,000 compounds, 0.41% hits;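 active = cell killing above 50% in the first pass at 4 µM, then a duplicate retest at 5 µM averaging 50% or more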;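 note: plate controls were cells with TRAIL plus DMSO for no effect and medium-only wells lacking cells for full effect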
SENP7 block: blocks the human protease SENP7 | inhibition, % at 5 µM | Q9BQF6 | recombinant SENP7, Z-RLRGG-aminoluciferin luminescence, 40 min | 330,000 compounds, 1.5% hits;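 active = inhibition above about 50% at the single test dose, limit read from the data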;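 note: plate controls were DMSO with enzyme for no effect and no enzyme buffer wells for full effect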
The depositor's hits bear a star; / = not tested or not shown. Hits are enriched below; roughly 3% of the tested compounds scored in any of these assays.

SMILES | C8 TRAIL sens | SENP8 block-1 | SENP8 block-2 | SENP6 block | PPC-1+TRAIL kill | SENP7 block
Nc1nonc1C(=O)N/N=C/c1ccc([N+](=O)[O-])o1 | 36 | 34 | 9 | 13 | 22 | 3
CCCc1nc2ccc(Br)cc2c(=O)n1-c1ccc([N+](=O)[O-])c(C(F)(F)F)c1 | 44 | 27 | -6 | 1 | 31 | 3
CN=C1CN(O)C(c2ccccc2)=c2cc(Cl)ccc2=N1 | -13 | 6 | 5 | -12 | / | -1
CCOC(=O)c1c(C)[nH]c(C(=O)C(C)N2CCCC2)c1C (centres undefined) | 7 | 11 | -8 | -13 | -10 | -3
CN(C)C(=O)Oc1cccc(-c2cn3cc(Cl)ccc3n2)c1 | 43 | -185 | -1 | -11 | 40 | 4
CCCCCCn1c(N)c(C(=O)NCCN2CCOCC2)c2nc3ccccc3nc21 | -14 | -432 | 7 | 36 | 13 | 22
CCCC1(CCC)C(=O)NC(=Nc2ccccc2)NC1=O | 11 | 10 | -4 | -20 | 7 | 2
Cc1[nH]nc2ccc(-c3cncc(OC[C@@H](N)Cc4c[nH]c5ccccc45)c3)cc12 | 90* | 0 | / | / | / | /
COc1ccc2nc(-c3ccc(CN4CCC(n5c(=O)[nH]c6ccccc65)CC4)cc3)c(-c3ccccc3)nc2c1 | 51* | -386 | / | / | / | /
COC(=O)C1=C(c2cccc(OCc3ccccc3)c2)C[C@@H]2CC[C@H]1N2C(=O)NCc1ccc(N(C)C)cc1 | 11 | 7 | -1 | -2 | / | 6
CN(C)c1ccc(/C=C/C=C/c2sc3ccccc3[n+]2C)cc1 | 33 | 20 | 4 | 4 | 45 | 7
CCC1(CCO)C(=O)NC(=S)NC1=O | -13 | 22 | / | / | / | /
COc1ccc(CC2NCC(O)C2OC(C)=O)cc1 (centres undefined) | 85* | 29 | / | / | / | /
CC1OC(OC2CC(O)C3(CO)C4C(O)CC5(C)C(C6=CC(=O)OC6)CCC5(O)C4CCC3(O)C2)C(O)C(O)C1O (centres undefined) | 70* | 16 | / | / | / | /
Nc1ncnc2c1ccn2[C@@H]1O[C@H](CO)[C@@H](O)[C@H]1O | 88* | 9 | -7 | 1 | / | 7
CC(=O)OC1(C)CC(C)C(=O)C(C(O)CC2CC(=O)NC(=O)C2)C1 (centres undefined) | 74* | 12 | / | / | / | /
CN(CC=CCN(C)P(=S)(N1CC1)N1CC1)P(=S)(N1CC1)N1CC1 | 15 | -2 | / | / | / | /
C=CC1CN2CCC1CC2[C@@H](OC(=O)c1ccc(OC)cc1)c1ccnc2ccccc12 (some centres undefined) | 0 | 11 | -15 | -20 | 54* | -10
COc1ccc(N2C(=O)NC(=O)/C(=C/c3ccc([N+](=O)[O-])s3)C2=O)cc1 | -8 | 69* | 10 | 14 | 8 | 11
COC12C(COC(N)=O)C3=C(C(=O)C(C)=C(N)C3=O)N1CC1C2N1C (centres undefined) | -1 | 37 | 18 | 13 | 1 | 5
CC(C)[C@@]1(NC(=O)[C@@H]2C=C3c4cccc5[nH]cc(c45)C[C@H]3N(C)C2)O[C@@]2(O)[C@@H]3CCCN3C(=O)[C@H](Cc3ccccc3)N2C1=O | / | / | / | / | 15 | /
CN1C(=O)C(=Cc2ccc(N3CCCCC3)o2)C(=O)N(C)C1=S | 8 | 43* | 1 | -15 | 25 | 11
CC1=CC2OC3CC4OC(=O)C=CC=CC(C(C)O)OCC(O)C(C)CC(=O)OCC2(CC1O)C4(C)C31CO1 (centres undefined) | 69* | -9 | / | / | / | /
C[C@@H]1C[C@@H]([C@H](O)CC2CC(=O)NC(=O)C2)C(=O)[C@@H](C)C1 | 30 | 8 | 0 | 4 | / | 9
COc1ccc(-n2nnnc2C(CCc2ccccc2)N2CCC(n3c(=O)[nH]c4ccccc43)CC2)cc1 (centres undefined) | 90* | 35 | / | / | / | /
SMILES | C8 TRAIL sens | SENP8 block-1 | SENP8 block-2 | SENP6 block | PPC-1+TRAIL kill | SENP7 block
COc1ccc(N2C(=O)NC(=O)/C(=C\c3ccc([N+](=O)[O-])s3)C2=O)cc1 | 4 | 44* | 26 | 19 | -3 | 14
CCN(CC)c1ccc(C=C2C(=O)N(C)C(=S)N(C)C2=O)o1 | 2 | 18 | 4 | 3 | 10 | 5
CC(=O)c1ccc2c(c1)C1C(Cl)C(Sc3ccccc3[N+](=O)[O-])CC1C(C(=O)O)N2 (centres undefined) | -2 | 78* | / | / | 31 | /
CCCC1(CCC)C(=O)NC(=NCc2ccccc2)NC1=O | 77* | 22 | -9 | -10 | 2 | -10
COc1ccccc1N1C(=O)NC(=O)/C(=C/c2ccc([N+](=O)[O-])s2)C1=O | / | / | 20 | 32 | -1 | 7
CC1=C(N2CC2)C(=O)C(CO)=C(N2CC2)C1=O | 77* | 63* | / | / | / | /
CC[n+]1c(/C=C/C=C/c2ccc(N(C)C)cc2)sc2ccccc21 | 63* | 35 | 10 | -1 | 48 | 4
O=[N+]([O-])c1ccc(N2CCNCC2)c2ncccc12 | / | / | / | / | 17 | /
Cc1cccc(C)c1-n1nnnc1C(CCc1ccccc1)N1CCC(n2c(=O)[nH]c3ccccc32)CC1 (centres undefined) | 82* | 27 | / | / | / | /
COc1cccc(N2C(=O)NC(=O)/C(=C/c3ccc([N+](=O)[O-])s3)C2=O)c1 | -1 | 48* | 25 | 44 | -5 | 5
c1ccc2c(c1)CSc1ccccc1C2C1=NCCN1 (centres undefined) | 8 | 26 | 2 | 5 | 12 | 3
CC1=CC2/C=C(\C)CCC(O)C(O)/C=C/C(=O)C23C(=O)NC(CC(C)C)C3C1C (centres undefined) | 91* | 2 | -11 | -6 | 4 | 10
C[CH2][Hg][S]c1ccccc1C(=O)O | 62* | 7 | 3 | 7 | / | 0
CC(=O)C1CCC2C3C(N4CC4)CC4=CC(=O)CCC4(C)C3CCC12C (centres undefined) | -3 | -64 | / | / | / | /
Clc1ccc(C[n+]2c(-c3ccccc3)cc(-c3ccccc3)cc2-c2ccccc2)cc1 | 69* | -488 | 3 | -2 | / | 2
C/C1=C\[C@@H](C)C/C=C/[C@H]2[C@@H]3O[C@]3(C)[C@@H](C)[C@H]3[C@H](Cc4c[nH]c5ccccc45)NC(=O)[C@]32C(=O)/C=C/C(=O)[C@@H]1O | 30 | 0 | -15 | -3 | 16 | -7
CC(C)c1ccc(N=Nc2c(O)[nH]c(=O)[nH]c2=O)cc1 | 37 | 24 | -9 | -8 | 31 | 1
Brc1ccc2c(c1)C(OC1CN3CCC1CC3)c1ccccc1CS2 (centres undefined) | 6 | 19 | -6 | -21 | 82* | -10
COC(COC(N)=O)C1=C(N2CC2)C(=O)C(C)=C(N2CC2)C1=O (centres undefined) | 74* | 38 | / | / | / | /
CC1=CC2OC3CC4OC(=O)C=CC=CC(=O)OCCC(C)C(O)C(=O)OCC2(CC1O)C4(C)C31CO1 (centres undefined) | 72* | -1 | / | / | / | /
COc1ccc2c(c1)CC1(CN2C)C(=O)NC(=O)N(CCc2ccccc2)C1=O (centres undefined) | -2 | 10 | -6 | -11 | -26 | 8

Screening data: PubChem, Sanford-Burnham Center for Chemical Genomics
